# APOBEC3A inh – blocks human APOBEC3A ssDNA deamination | P31941 | recombinant A3A, FAM/TAMRA ssDNA deamination fluorescence | inhibition, % at 20 µM | hit rate 0.41% among 330,000 | AID 493011;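 active means at least 40% inhibition at 20 µM here, with at most 30% in a related deaminase screen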;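 further: plate controls were A3A with DMSO for no effect and wells lacking A3A enzyme for full effect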
# APOBEC3G inh – APOBEC3G (human) deaminase inhibition. Q9HC16. inhibition, % at 20 µM. recombinant A3G, ssDNA deamination FAM/TAMRA fluorescence. hit rate 0.28% among 330,000;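 active means inhibition of at least 40% at 20 µM, with no more than 30% in the related APOBEC3A deaminase screen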;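 further: plate controls were DMSO wells with A3G for no effect and wells lacking A3G enzyme for full effect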
# PHOSPHO1 block – inhibitors of human PHOSPHO1 phosphatase; Q8TCT1; recombinant PHOSPHO1, absorbance phosphatase assay; inhibition, % at 13.3 µM; hit rate 1.1% among 290,000; AID 1565; in the data active means inhibition above about 60%
# eIF4H FP inh – inhibitors of RNA binding by human eIF4H | Q15056 | hit rate 0.94% among 290,000 | AID 2012 | eIF4H fluorescence polarization binding assay | inhibition, % at 35 µM;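 further: calls also rest on retests at 20 µM and on dose response follow-up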
# MLLE-PAM2 inh – inhibitors of microRNA-mediated deadenylation, human PABP1 MLLE binding. P11940. GST-MLLE / FITC-PAM2 fluorescence polarization. inhibition, % at 20 µM. hit rate 0.36% among 360,000. AID 588489; in the data active means inhibition above about 35%, passing the limit was not always enough;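 further: plate controls were DMSO wells with GST-MLLE for no effect and wells lacking GST-MLLE protein for full effect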
# Target sequence (P11940 whole entry, looked up): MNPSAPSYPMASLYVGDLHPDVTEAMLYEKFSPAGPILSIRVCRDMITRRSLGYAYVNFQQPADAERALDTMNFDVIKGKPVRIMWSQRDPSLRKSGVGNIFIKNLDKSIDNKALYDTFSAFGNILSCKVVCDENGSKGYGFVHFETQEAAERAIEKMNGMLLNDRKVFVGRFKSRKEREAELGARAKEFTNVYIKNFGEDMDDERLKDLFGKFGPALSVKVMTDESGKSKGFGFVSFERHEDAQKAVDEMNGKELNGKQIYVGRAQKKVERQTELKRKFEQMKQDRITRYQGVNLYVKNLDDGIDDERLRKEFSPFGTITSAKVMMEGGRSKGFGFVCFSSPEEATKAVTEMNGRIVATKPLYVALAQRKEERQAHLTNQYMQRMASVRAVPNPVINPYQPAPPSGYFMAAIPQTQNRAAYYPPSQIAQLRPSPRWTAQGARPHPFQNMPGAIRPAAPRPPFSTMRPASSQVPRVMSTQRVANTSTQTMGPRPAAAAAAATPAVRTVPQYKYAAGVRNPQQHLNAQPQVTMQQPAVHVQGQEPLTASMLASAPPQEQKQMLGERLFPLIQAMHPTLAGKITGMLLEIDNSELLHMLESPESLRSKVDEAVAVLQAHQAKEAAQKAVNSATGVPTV
# PABP FP inh – PABP-poly(A) binding inhibition | PABP-poly(A) RNA binding, fluorescence polarization | hit rate 1% among 290,000 | calls only at 35 µM | P11940;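 further: calls also rest on retests at 20 µM and on dose response follow-up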
# Numbers without * were called inactive; i = inactive; u = inconclusive; x = no result given; + = active, no number. Most compounds without a hit are left out; they make up all but 2.6% or so of the library. Unless noted, how the calls were made is not given here.
SMILES,APOBEC3A inh,APOBEC3G inh,PHOSPHO1 block,eIF4H FP inh,MLLE-PAM2 inh,PABP FP inh
CNc1ccc2ncc(-c3ccccc3C(C)=O)n2n1,x,x,x,x,-3,x
CN[C@H]1C[C@@H](c2ccccc2)N(C(C)=O)C[C@H]1CO,x,x,x,x,-4,x
Cc1ccc2c(-c3csc(N)n3)c[nH]c2c1,-1,0,2,-1,x,i
CCOC(=O)C1=C(O)/C(=C/N(C)C)N=C1C,-2,-6,9,89*,19,+
O=C(OC1CCOC1=O)c1cc(S(=O)(=O)N2CCOCC2)c(Cl)cc1Cl (stereo unspecified),-2,-9,x,x,1,x
COc1ccccc1NC(=O)Cc1csc(NC(=S)Nc2ccccc2)n1,0,-2,38,-11,41*,i
O=C(O)c1ccc(O)c(N2C(=O)Nc3ccccc3N2O)c1,4,-5,0,53*,-10,+
COc1ccccc1-n1nnnc1SCC(=O)Nc1ccc(C)c(N)c1,-3,-9,5,-6,-2,i
COc1ccc(-c2csc(NC(=O)C3CC(=O)N(c4ccc5c(c4)OCCO5)C3)n2)cc1 (stereo unspecified),11,3,-6,38,1,i
CCOC(=O)C1=CCC(c2cccn2C(=O)OC(C)(C)C)N(S(=O)(=O)c2ccc(C)cc2)C1 (stereo unspecified),x,x,x,x,-12,x
COc1cc(C(=O)N/N=C/c2ccc3c(c2)c2ccccc2n3C)ccc1O,-3,-1,43,9,5,i
COc1ccc(/C=N/NC2=NCCCCC2)cc1,3,4,13,-23,6,i
Oc1ccc2ccccc2c1CNc1cnc2ccccc2c1,-6,-2,106*,-8,22,i
Cc1cccc(-n2c(-c3csc(C)c3)n[nH]c2=S)c1,-3,29,99*,10,13,i
Cc1ccc(NC(=O)c2cc(=O)[nH]c3ccc(S(=O)(=O)N4CCOCC4)cc23)cc1,-3,-7,x,x,19,x
O=C(Nc1ccccc1)c1nnsc1S(=O)c1ccc(Cl)cc1 (stereo unspecified),2,9,93*,1,32,i
COc1ccc(C2c3sc(=O)[nH]c3SC3C(=O)N(c4ccccc4)C(=O)C32)cc1 (stereo unspecified),0,-8,54,66*,26,i
O=C1C(Nc2cccc(O)c2)=C(N2CCCCC2)C(=O)c2ccccc21,0,-5,54,6,49*,i
Fc1ccc(-n2c(-c3ccc4ccccc4n3)n[nH]c2=S)cc1,-5,-2,60*,-15,-35,i
O=C1C=CC(=O)N1,3,5,x,x,24,x
COc1ccccc1N1C(=O)CC(Sc2ccccc2N)C1=O (stereo unspecified),-1,-4,18,4,14,i
Cc1ccc(-c2nc3ccccc3c(=O)n2O)cc1,-3,-8,x,-1,13,i
Cc1cnc(NC(=O)c2ccc3c(c2)C(=O)N(Cc2cccnc2)C3=O)s1,4,11,63*,-13,-16,i
Nn1c(SCC(=O)NCCC2=CCCCC2)nnc1-c1cccnc1,2,-8,x,x,-26,x
CCOC(=O)N1CCN(C(=O)CSCc2nc(-c3ccccc3F)oc2C)CC1,0,2,36,1,45*,i
SMILES,APOBEC3A inh,APOBEC3G inh,PHOSPHO1 block,eIF4H FP inh,MLLE-PAM2 inh,PABP FP inh
COc1ccc(C(=O)NC(C)c2ccc(-n3ccnc3)cc2)cc1S(=O)(=O)N1CCOCC1 (stereo unspecified),-4,-3,x,x,7,x
O=C(Nc1cc(S(=O)(=O)Nc2ccc(Cl)cc2)ccc1N1CCCCC1)c1ccc(F)cc1Cl,0,0,-2,8,43*,i
C[n+]1ccccc1/C=C/c1ccc(C#N)cc1,x,x,-138,41,-93,+
COc1ccc(C(=O)O)cc1NC(=S)NC(=O)CSc1ccc(Cl)cc1,-1,-1,23,-13,40*,i
Cc1cc(C(=O)OCC(=O)Nc2ccccc2C(F)(F)F)on1,-5,-7,x,x,5,x
CC(C)n1c(SCC(=O)NC2CC2)nnc1-c1ccco1,-1,-4,66*,-6,1,i
O=C(OCc1cc(=O)n2c(n1)sc1ccccc12)c1ccc(O)cc1,21,10,-18,79*,1,i
C[C@H](CO)N1C[C@H](C)[C@@H](CN(C)S(C)(=O)=O)Oc2ccc(NC(=O)NC3CCCCC3)cc2C1=O,-1,-8,x,x,1,x
O=C(Oc1nsnc1N1CCOCC1)N(c1ccccc1)c1ccccc1,1,6,18,9,2,i
COc1ccc(C(CNC(=O)c2cccc(S(=O)(=O)N3CCc4ccccc43)c2)N(C)C)cc1 (stereo unspecified),-4,-4,x,x,-5,x
Nc1cccc(C(=O)N/N=C/c2ccsc2)c1,-12,-5,2,84*,10,+
CCc1cc(SC#N)cc(C)c1NC(=O)CCl,-4,-12,-2,-4,40*,i
N#Cc1c(N)n(CCNC(=O)c2ccc(Cl)cc2)c2nc3ccccc3nc12,-10,-9,-13,16,-3,i
CC(C)(C)NC(=O)Cn1nnc(-c2cccs2)n1,-2,-8,-24,65*,12,+
O=[N+]([O-])c1ccc(S(=O)(=O)Nc2ccc3c(c2)OCCO3)cc1,-3,-6,-2,-2,41*,i
CCOc1ccc(C(=O)NC(=S)Nc2ccc(N3CCC(C)CC3)cc2)cc1[N+](=O)[O-],x,x,5,-10,16,i
CN(C(=O)CSc1nnc(Cc2cccc3ccccc23)n1N)C1CCS(=O)(=O)C1 (stereo unspecified),-2,7,88*,-1,-102,i
C=CCc1cccc(/C=N/c2ncccc2O)c1O,-7,-6,20,70*,1,+
CCn1c(CC(=O)Nc2ccc(C)cc2)nnc1SCC(=O)N1CCOCC1,3,7,63*,-2,0,i
O=c1c2ccccc2nnn1Cc1cccc2ccccc12,-2,-4,37,-6,17,i
Cc1cccc(C(=O)NC2CCN(CC(=O)Nc3ccccc3Cl)CC2)c1,-6,-12,x,-10,3,i
COC(=O)c1ccc2c(c1)nc(C)n2CCO,-4,-4,-14,-9,-5,i
Nc1nn(S(=O)(=O)c2ccccc2)cc1-c1cccc([N+](=O)[O-])c1,-2,-4,5,+,10,+
O=C1NC(=S)SC1=Cc1ccc2c(c1)OCO2,x,x,x,x,5,x
O=[N+]([O-])c1c(NCc2ccco2)ccc2nonc12,18,12,3,123*,9,+
COc1ccc(N2CC(C(=O)NCCCN3CCOCC3)CC2=O)cc1 (stereo unspecified),1,-3,60*,-3,5,i

# Source: PubChem (Sanford-Burnham Center for Chemical Genomics)
